This passage reports binding signal results from paper PMC7862700, “An all-to-all approach to the identification of sequence-specific readers for epigenetic DNA modifications on cytosine”.

Common to all, as to assay: DAPPL (digital affinity profiling via proximity ligation, sequencing); 10 mM Tris-HCl pH 7.5, 50 mM NaCl, 1 mM DTT, 4% glycerol, room temperature, 30 min; GST-TFs on glutathione beads, 16-mer random dsDNA library, 0.1% formaldehyde crosslink after washing; high values mean tight binding
One assay deals with T1, FEV (Homo sapiens, UniProt Q99581 1-238).
T1 sequence: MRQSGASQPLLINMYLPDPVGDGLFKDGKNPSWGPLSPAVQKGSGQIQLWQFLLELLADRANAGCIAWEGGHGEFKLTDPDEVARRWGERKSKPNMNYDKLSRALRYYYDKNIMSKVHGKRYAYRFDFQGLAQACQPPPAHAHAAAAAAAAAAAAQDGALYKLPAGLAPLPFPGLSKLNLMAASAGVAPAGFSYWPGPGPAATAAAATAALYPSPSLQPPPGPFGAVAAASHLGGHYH
To be noted: protein: recombinant; tags: N-terminal GST; dsDNA, one strand shown. The method in brief: (§1)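 Human transcription factors were made in yeast as GST fusions, captured on glutathione beads and barcoded with DNA. With a tag-only sample included, the pool was incubated with 200 nmole of a random double-stranded 16-mer DNA library in Tris/NaCl/DTT/glycerol buffer at room temperature for 30 min, then crosslinked with 0.1% formaldehyde after washing, ligated by proximity, amplified and sequenced. For binding signal, each hexamer's read frequency for a factor is divided by its frequency for the tag-only sample.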

The target of another assay is ETV5 (Homo sapiens, UniProt P41161 1-510). Conditions: protein: recombinant; tags: N-terminal GST; dsDNA, one strand shown. In a few lines:
as §1

The target in a further assay is HSF1 (Homo sapiens, UniProt Q00613 1-529). Conditions: protein: recombinant; tags: N-terminal GST; chain copies: 3; dsDNA, one strand shown. In a few lines:
as §1

In a further assay the target is T2, SPIC (Homo sapiens, UniProt Q8N5J4 1-248).
T2 sequence: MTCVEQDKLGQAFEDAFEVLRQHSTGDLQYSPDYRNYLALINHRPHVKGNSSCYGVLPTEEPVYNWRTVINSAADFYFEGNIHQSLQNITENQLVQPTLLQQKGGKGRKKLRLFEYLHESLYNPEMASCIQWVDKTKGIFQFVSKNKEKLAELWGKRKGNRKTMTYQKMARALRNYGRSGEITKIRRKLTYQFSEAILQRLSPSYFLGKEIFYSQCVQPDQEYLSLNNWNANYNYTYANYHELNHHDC
Conditions: protein: recombinant; tags: N-terminal GST; dsDNA, one strand shown. In a few lines: as §1

A further assay addresses ELF4 (Homo sapiens, UniProt Q99607 1-663). Conditions: protein: recombinant; tags: N-terminal GST; dsDNA, one strand shown. The method in brief:
as §1

The next assay deals with T3, ELK4 (Homo sapiens, UniProt P28324-2 1-405).
T3 sequence: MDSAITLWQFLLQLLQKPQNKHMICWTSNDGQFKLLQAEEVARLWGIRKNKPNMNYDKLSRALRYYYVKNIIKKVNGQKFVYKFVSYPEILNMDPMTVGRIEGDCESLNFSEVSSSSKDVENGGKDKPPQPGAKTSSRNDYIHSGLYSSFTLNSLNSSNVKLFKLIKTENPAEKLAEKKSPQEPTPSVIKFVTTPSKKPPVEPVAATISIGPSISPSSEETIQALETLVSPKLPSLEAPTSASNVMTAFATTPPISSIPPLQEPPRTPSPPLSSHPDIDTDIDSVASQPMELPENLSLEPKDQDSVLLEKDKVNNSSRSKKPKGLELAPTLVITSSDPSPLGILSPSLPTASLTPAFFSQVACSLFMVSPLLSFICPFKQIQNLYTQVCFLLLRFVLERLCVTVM
Conditions: protein: recombinant; tags: N-terminal GST; dsDNA, one strand shown. In a few lines: as §1

The next assay has as its target T4, ETV2 (Homo sapiens, UniProt O00321 1-342).
T4 sequence: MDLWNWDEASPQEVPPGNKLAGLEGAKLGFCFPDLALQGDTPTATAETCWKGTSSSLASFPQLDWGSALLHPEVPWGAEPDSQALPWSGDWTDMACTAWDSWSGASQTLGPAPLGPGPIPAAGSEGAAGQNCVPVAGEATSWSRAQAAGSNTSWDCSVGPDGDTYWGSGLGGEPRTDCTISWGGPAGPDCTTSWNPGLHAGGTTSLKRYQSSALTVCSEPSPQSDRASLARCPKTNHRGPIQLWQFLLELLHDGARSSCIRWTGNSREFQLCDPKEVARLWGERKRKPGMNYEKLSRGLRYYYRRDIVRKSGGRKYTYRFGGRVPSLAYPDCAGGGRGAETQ
To be noted: protein: recombinant; tags: N-terminal GST; dsDNA, one strand shown. The method in brief: as §1

Another assay addresses T5, ELF3 (Homo sapiens, UniProt P78545 1-371).
T5 sequence: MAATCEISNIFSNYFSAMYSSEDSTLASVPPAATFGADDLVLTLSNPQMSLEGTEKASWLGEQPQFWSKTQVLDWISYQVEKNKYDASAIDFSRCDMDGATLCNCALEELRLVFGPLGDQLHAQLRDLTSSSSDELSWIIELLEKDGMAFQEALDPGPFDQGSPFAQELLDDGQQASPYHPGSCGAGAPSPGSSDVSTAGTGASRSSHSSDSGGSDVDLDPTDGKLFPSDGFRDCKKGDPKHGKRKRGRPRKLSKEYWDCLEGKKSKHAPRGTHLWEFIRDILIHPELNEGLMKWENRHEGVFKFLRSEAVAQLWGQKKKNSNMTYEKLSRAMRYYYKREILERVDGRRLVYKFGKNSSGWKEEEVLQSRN
Conditions: protein: recombinant; tags: N-terminal GST; dsDNA, one strand shown. The method in brief:
as §1

Another assay concerns the target CRX (Homo sapiens, UniProt O43186 1-299). To be noted: protein: recombinant; tags: N-terminal GST; dsDNA, one strand shown. In a few lines:
as §1

For another assay, the target named is ETV1 (Homo sapiens, UniProt P50549 1-477). To be noted: protein: recombinant; tags: N-terminal GST; dsDNA, one strand shown. In a few lines:
as §1

The target in another assay is T6, ERF (Homo sapiens, UniProt P50548 1-548).
T6 sequence: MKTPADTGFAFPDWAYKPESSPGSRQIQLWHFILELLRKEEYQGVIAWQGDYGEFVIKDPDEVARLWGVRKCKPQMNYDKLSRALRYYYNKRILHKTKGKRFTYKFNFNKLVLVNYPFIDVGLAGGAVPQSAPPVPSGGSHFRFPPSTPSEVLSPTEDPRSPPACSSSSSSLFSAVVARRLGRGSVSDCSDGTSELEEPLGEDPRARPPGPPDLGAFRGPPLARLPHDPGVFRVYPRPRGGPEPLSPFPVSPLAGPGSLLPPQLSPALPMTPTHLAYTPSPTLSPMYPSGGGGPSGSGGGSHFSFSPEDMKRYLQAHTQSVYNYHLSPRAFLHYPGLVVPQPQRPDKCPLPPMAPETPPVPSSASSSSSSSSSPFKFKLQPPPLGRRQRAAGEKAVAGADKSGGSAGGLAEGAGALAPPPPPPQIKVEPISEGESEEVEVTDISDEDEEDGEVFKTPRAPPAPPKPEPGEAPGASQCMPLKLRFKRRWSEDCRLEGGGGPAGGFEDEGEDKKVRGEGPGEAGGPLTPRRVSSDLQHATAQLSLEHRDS
Conditions: protein: recombinant; tags: N-terminal GST; dsDNA, one strand shown. The method in brief: as §1

The target in a further assay is T7, ETV3L (Homo sapiens, UniProt Q6ZN32 1-361).
T7 sequence: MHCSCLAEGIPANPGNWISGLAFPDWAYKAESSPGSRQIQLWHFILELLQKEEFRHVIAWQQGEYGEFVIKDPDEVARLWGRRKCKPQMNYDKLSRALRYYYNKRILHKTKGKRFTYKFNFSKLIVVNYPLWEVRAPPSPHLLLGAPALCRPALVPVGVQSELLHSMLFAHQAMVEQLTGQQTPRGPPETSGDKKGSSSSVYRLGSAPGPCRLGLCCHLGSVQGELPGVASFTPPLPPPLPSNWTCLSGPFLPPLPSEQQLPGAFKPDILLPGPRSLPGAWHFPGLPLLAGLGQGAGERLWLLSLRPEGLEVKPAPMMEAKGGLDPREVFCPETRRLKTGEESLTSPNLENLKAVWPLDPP
To be noted: protein: recombinant; tags: N-terminal GST; dsDNA, one strand shown. In a few lines:
as §1

The target in the next assay is T8, ETS2 (Homo sapiens, UniProt P15036 1-469).
T8 sequence: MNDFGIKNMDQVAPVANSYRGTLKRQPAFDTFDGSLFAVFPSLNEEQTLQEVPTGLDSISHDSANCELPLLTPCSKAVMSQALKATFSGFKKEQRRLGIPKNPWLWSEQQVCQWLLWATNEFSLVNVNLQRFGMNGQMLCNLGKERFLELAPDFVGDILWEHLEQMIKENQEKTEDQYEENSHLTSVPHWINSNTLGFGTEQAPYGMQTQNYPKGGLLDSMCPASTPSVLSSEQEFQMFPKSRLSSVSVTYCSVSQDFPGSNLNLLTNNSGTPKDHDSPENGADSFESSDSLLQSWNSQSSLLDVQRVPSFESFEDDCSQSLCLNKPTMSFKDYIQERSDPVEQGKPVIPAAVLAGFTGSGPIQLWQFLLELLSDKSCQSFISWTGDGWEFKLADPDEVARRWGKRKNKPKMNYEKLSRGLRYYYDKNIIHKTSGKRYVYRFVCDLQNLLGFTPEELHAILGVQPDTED
Conditions: protein: recombinant; tags: N-terminal GST; dsDNA, one strand shown. In a few lines:
as §1

The target in a further assay is T9, SPDEF (Homo sapiens, UniProt O95238 1-335).
T9 sequence: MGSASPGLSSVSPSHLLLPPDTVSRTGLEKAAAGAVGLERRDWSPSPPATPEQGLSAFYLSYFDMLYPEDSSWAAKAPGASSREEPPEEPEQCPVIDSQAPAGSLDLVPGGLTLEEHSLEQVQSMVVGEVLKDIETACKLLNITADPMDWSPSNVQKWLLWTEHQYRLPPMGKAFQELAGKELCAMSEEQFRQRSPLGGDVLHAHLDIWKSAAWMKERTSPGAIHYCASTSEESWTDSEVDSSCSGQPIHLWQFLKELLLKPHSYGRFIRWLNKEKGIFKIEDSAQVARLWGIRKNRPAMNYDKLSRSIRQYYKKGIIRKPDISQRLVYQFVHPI
To be noted: protein: recombinant; tags: N-terminal GST; dsDNA, one strand shown. In a few lines: as §1

The target of another assay is T10, ETV7 (Homo sapiens, UniProt Q9Y603 1-341).
T10 sequence: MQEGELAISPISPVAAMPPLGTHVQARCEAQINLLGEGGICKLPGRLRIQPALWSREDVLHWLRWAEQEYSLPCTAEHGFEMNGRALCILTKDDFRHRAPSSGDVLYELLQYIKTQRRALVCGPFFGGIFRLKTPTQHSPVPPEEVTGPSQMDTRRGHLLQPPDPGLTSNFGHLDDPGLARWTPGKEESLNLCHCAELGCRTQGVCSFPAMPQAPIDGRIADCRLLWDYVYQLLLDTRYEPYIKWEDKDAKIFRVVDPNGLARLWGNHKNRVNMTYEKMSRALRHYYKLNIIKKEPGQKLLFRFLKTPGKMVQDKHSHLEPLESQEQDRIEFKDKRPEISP
Conditions: protein: recombinant; tags: N-terminal GST; dsDNA, one strand shown. In a few lines: as §1

The next assay addresses T11, ELF5 (Homo sapiens, UniProt Q9UKW6-2 1-255).
T11 sequence: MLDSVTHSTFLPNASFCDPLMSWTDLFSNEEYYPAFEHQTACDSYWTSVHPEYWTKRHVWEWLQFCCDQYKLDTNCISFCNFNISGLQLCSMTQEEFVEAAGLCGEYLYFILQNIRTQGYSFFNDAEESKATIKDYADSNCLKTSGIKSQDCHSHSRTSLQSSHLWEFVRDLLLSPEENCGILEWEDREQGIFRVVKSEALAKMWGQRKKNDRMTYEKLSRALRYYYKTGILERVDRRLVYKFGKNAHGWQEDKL
To be noted: protein: recombinant; tags: N-terminal GST; dsDNA, one strand shown. In a few lines: as §1

For a further assay, the target named is T12, ETV3 (Homo sapiens, UniProt P41162-2 1-143).
T12 sequence: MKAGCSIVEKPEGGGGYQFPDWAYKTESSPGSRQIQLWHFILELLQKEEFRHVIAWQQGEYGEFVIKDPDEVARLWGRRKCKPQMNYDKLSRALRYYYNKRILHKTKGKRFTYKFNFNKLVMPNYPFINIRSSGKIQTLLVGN
To be noted: protein: recombinant; tags: N-terminal GST; dsDNA, one strand shown. The method in brief:
as §1

The target of another assay is ETV6 (Homo sapiens, UniProt P41212 1-452). To be noted: protein: recombinant; tags: N-terminal GST; dsDNA, one strand shown. The method in brief: as §1
ETV6, sequence (P41212 whole entry): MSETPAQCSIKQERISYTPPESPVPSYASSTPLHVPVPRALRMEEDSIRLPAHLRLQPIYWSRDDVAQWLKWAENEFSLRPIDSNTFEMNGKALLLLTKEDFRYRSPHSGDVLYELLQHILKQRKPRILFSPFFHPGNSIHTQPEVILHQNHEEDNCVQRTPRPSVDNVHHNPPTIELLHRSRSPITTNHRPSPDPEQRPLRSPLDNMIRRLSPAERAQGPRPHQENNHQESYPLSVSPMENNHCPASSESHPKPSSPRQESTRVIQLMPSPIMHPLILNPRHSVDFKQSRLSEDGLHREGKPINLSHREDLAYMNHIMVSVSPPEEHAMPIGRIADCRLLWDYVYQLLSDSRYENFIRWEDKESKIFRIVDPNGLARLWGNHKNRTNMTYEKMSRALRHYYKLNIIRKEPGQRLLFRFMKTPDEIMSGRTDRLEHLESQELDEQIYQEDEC

ELF4, sequence (Q99607 whole entry): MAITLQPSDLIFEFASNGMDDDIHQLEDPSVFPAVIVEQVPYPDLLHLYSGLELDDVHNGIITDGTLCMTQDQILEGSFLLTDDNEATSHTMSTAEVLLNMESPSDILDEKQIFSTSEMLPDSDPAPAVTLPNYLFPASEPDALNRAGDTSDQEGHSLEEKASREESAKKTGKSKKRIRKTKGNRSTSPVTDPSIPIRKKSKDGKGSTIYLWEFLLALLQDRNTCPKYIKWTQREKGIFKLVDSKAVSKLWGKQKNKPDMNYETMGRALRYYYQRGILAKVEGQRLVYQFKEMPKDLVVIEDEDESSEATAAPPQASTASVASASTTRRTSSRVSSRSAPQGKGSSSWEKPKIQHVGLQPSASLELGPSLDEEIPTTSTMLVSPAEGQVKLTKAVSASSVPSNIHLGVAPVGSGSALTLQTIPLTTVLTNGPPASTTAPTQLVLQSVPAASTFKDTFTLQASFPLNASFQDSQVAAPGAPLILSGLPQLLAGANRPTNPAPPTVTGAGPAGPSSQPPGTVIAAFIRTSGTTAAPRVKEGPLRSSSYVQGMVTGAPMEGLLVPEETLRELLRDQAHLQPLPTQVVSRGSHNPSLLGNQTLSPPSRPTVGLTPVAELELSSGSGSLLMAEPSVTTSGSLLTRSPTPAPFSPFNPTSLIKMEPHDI
HSF1, sequence (Q00613 whole entry): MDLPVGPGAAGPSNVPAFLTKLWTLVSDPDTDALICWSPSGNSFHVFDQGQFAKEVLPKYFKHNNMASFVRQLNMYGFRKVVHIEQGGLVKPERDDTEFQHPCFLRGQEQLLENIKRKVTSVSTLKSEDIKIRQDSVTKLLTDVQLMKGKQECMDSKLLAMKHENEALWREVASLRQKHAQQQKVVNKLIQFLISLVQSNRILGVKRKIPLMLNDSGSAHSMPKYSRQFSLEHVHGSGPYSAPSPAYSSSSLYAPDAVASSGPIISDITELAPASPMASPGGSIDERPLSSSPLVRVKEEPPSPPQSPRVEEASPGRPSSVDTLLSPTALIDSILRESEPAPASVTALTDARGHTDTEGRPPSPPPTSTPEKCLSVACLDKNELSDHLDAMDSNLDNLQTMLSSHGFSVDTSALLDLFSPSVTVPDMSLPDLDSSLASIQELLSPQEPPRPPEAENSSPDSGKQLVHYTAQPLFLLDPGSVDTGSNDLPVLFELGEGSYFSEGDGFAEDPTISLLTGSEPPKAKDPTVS
ETV5, sequence (P41161 whole entry): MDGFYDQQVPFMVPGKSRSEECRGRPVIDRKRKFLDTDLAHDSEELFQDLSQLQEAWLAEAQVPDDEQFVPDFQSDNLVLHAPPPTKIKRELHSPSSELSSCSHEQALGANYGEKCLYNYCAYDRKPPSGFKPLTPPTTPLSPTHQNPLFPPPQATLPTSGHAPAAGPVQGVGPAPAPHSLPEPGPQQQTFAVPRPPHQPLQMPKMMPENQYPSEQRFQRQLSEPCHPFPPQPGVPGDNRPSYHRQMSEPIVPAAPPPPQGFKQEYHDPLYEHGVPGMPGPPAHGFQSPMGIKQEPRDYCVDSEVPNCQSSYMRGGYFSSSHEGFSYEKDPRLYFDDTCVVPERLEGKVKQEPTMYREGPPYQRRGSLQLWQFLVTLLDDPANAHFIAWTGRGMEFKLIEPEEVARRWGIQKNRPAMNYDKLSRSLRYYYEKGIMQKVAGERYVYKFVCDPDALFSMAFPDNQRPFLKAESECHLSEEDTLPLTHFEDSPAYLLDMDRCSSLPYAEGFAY
CRX, sequence (O43186 whole entry): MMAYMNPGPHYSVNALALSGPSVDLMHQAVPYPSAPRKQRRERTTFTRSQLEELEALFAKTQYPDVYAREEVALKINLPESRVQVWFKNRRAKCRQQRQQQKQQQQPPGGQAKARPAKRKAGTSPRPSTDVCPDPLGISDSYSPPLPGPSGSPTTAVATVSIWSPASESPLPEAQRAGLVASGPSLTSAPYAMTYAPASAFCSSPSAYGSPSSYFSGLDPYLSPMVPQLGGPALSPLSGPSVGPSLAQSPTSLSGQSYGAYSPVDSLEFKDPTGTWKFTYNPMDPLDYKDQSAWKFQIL
ETV1, sequence (P50549 whole entry): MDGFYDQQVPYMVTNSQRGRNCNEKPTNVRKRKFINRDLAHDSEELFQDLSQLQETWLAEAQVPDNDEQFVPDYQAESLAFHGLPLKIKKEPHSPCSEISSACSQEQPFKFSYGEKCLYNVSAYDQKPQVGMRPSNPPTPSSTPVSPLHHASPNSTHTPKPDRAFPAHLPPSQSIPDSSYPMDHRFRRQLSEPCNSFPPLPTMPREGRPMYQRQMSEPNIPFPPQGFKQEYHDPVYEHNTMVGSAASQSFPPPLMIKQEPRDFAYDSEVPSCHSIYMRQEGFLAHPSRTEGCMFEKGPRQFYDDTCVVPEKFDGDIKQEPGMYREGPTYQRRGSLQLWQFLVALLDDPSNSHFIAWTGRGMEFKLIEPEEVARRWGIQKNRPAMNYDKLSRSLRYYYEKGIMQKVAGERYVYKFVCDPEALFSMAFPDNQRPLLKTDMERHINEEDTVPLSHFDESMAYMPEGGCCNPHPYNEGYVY

Consider GCTATA, for which the binding signal was 1.14 fold enrichment (6-mer frequency, TF over GST control) with FEV; 1.18 fold enrichment (6-mer frequency, TF over GST control) with ETV5; 1.08 fold enrichment (6-mer frequency, TF over GST control) in the assay with HSF1; 1.08 fold enrichment (6-mer frequency, TF over GST control) in the assay with SPIC; 1.14 fold enrichment (6-mer frequency, TF over GST control) in the assay with ELF4; 1.18 fold enrichment (6-mer frequency, TF over GST control) with ELK4. In addition, the binding signal in the assay with ETV2 was 1.2 fold enrichment (6-mer frequency, TF over GST control); with ELF3 it was 1.22 fold enrichment (6-mer frequency, TF over GST control); with CRX, 1.23 fold enrichment (6-mer frequency, TF over GST control); with ETV1, 1.14 fold enrichment (6-mer frequency, TF over GST control); with ERF, 1.16 fold enrichment (6-mer frequency, TF over GST control); with ETV3L, 1.08 fold enrichment (6-mer frequency, TF over GST control). Further, the binding signal is 1.14 fold enrichment (6-mer frequency, TF over GST control) in the assay with ETS2; 1.21 fold enrichment (6-mer frequency, TF over GST control) with SPDEF; 1.18 fold enrichment (6-mer frequency, TF over GST control) with ETV7; 1.15 fold enrichment (6-mer frequency, TF over GST control) in the assay with ELF5; 1.18 fold enrichment (6-mer frequency, TF over GST control) in the assay with ETV3; 1.14 fold enrichment (6-mer frequency, TF over GST control) with ETV6.
